D1 agonist = activates the human D1 dopamine receptor; P21728; HEK293 T-REx D1 cells, calcium flux, agonist mode; activation, % at 2 µM; hit rate 1% among 360,000; AID 504660; in the data active means activation above about 30%; further: 0% is about no effect
Target sequence (P21728 whole entry, looked up): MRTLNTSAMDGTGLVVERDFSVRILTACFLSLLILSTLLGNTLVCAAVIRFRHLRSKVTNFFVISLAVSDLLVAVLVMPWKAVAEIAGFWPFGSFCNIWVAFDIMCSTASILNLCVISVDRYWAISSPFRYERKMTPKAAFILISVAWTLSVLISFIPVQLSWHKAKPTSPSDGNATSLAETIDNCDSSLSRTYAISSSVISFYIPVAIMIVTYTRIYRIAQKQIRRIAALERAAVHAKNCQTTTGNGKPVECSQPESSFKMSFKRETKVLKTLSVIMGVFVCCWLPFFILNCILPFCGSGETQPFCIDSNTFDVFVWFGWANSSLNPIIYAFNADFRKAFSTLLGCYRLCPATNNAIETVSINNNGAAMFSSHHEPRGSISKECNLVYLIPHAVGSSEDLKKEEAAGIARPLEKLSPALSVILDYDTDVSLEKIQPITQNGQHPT
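Inducible HEK293 T-REx D1 cells, force-coupled to calcium signalling, were plated at 4000 cells/well with tetracycline and held overnight at 30 C. After no-wash calcium dye loading, compound-evoked calcium rise over 180 s flagged agonists.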
D1 antagonist = human D1 dopamine receptor antagonism; P21728; activity change, negative = inhibition, % at 10 µM; hit rate 3.2% among 360,000; HEK293 TREx D1 cells, calcium flux, dopamine EC80; hits give low values; in the data active means activity change below about -30%; further: on the % scale 0 is the no-effect control and ±100 the full control effect
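HEK293 T-REx cells expressing inducible, force-coupled D1 receptor; no-wash Ca dye, 30–90 min RT. Cmpd → 180 s read at 1 Hz → EC80 DA → 180 s read.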
D1 potentiator = potentiators of human D1 dopamine receptor; potentiation, % at 10 µM; hit rate 0.036% among 360,000; HEK293 TREx D1 cells, calcium flux, dopamine EC20 potentiation; P21728; in the data active means potentiation above about 30%; further: 0% is about no effect
DRD3 antagonist = blocks the human D3 dopamine receptor; D3R cells, DiscoveRx beta-arrestin luminescence, antagonist mode; hits give low values; max response, negative = inhibition, %; hit rate 2.5% among 360,000; in the data active means max response below about -50%; inconclusive means no clear call, values can overlap the other calls; further: on the % scale 0 is the no-effect control and ±100 the full control effect
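Cells expressing the human receptor were seeded at 1500 cells/well, incubated overnight at 37 degrees C in 5% CO2, then exposed to library compounds with dopamine controls for 90 minutes at 37 degrees C before luminescent detection.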
DRD3 agonist = activates the human D3 dopamine receptor; hit rate 0.58% among 410,000; AID 652048; P35462; D3R DiscoveRx beta-arrestin cells, luminescence, 90 min; max activation, %; in the data active means max activation above about 30%; further: 0% is about no effect
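Agonist mode: compounds and dopamine controls were applied to plated cells for 90 min at 37 degrees C after an overnight attachment at 1500 cells/well. Luminescent read-out followed 30 - 60 minutes at room temperature with DiscoveRx detection reagent.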
* = called active by the depositor; ? = inconclusive; · = no result given; ! = a repeat was not active. Rows were chosen to be rich in hits. Some 6.1% of all compounds tested hit in one or more screens of this group.

SMILES | D1 agonist | D1 antagonist | D1 potentiator | DRD3 antagonist | DRD3 agonist
CCCCNC(=S)NCC(c1ccccc1)c1c[nH]c2ccccc12 (centres undefined) | 2 | -9 | 0 | -16 | -11
O=C(Nc1ccccc1Cc1ccccc1)c1ccccc1NS(=O)(=O)c1ccc(Cl)s1 | 28 | -60* | -7 | -11 | 16
CCOC(=O)c1c(C)[nH]c(C)c1S(=O)(=O)NCCN1CCN(c2ccccc2F)CC1 | 2 | -79* | -20 | -58* | -15
CCN1CCN(c2oc(COc3ccc(-c4ccccc4)cc3)nc2C#N)CC1 | 19 | -8 | -2 | -80* | -20
CNC[C@H](O)[C@@H](O)[C@H](O)[C@H](O)CO | · | · | · | · | 8
O=C(N/N=C\c1ccc(-c2ccccc2[N+](=O)[O-])o1)C1COc2ccccc2O1 (centres undefined) | 1 | -36* | -6 | 4 | 3
COc1ccc(CNC(=O)Nc2nc(C(N)Cc3ccc(C(F)(F)F)cc3)cs2)cc1 (centres undefined) | · | · | · | 23 | 6
Cc1ccc(S(=O)(=O)NC2=C(N3CCN(c4ccccc4F)CC3)C(=O)c3ccccc3C2=O)cc1 | -2 | -29 | -6 | -67*! | -3
Cc1cc(C(=O)CCC(=O)N(C)CC(=O)Nc2ccc(OC(F)(F)F)cc2)c(C)s1 | 1 | 0 | 3 | 14 | 0
Cc1n[nH]c(=S)c2nn(-c3ccccc3)c(C)c12 | 1 | -33* | -9 | · | ·
Cc1cnc(C)c(N2CCN(Cc3nc(-c4cccc(F)c4F)oc3C)CC2)n1 | 3 | 5 | -3 | -22 | -10
Cc1ccc(CN(C)S(=O)(=O)c2c(C)noc2/C=C/N(C)C)cc1 | 1 | -3 | -2 | 6 | 4
N#Cc1cc(-c2ccc(Cl)cc2)cn(Cc2c(Cl)cccc2Cl)c1=O | · | · | · | -50* | 0
COC(=O)COc1ccc(S(=O)(=O)Nc2ccc3c(c2)OCCO3)cc1Cl | 11 | -33* | -7 | 23 | -16
CN(C)CCCN1C(=O)c2cccc3cccc(c23)C1=O | 2 | -12 | -1 | 4 | -1
N#CCCN1C(=O)C2(OCCO2)c2ccccc21 | 3 | 12 | 3 | -10 | 2
CCOC(=O)c1ccc(Cl)c(NC(=O)c2ccc(-c3ccccc3)cc2)c1 | 3 | -15 | -6 | 9 | 13
CCOC(=O)/C(=C/c1ccc(N2CCC(c3ccccc3)=N2)cc1)C(C)=O | 105* | -23 | -6 | -8 | -4
O=S(=O)(Nc1nc2n(n1)C(c1ccccc1)C=C(c1ccc(Cl)cc1)N2)c1ccccc1 (centres undefined) | 32* | -14 | 0 | · | -8
O=C(NCc1ccco1)c1ccc2c(c1)N(Cc1ccc(F)cc1)C(=O)c1ccccc1S2=O (centres undefined) | 3 | -3 | 1 | · | 7
COc1ccc(-n2sc3ccc(F)cc3c2=O)cc1 | 9 | -4 | 1 | -55* | -43
O=C(/C=C/c1ccc2c(c1)OCO2)Nc1cc(S(=O)(=O)N2CCOCC2)ccc1N1CCOCC1 | 2 | -47* | -4 | -13 | 0
CCc1nc2c(c(=O)[nH]1)C1(CCCC1)Cc1ccccc1-2 | 2 | -3 | 0 | 11 | 3
COc1cc2c(cc1OC(C)=O)C(=O)CCCC2 | · | · | · | 0 | -8
CC1(c2ccccc2)NC(=O)N(CC(=O)NNC(=O)c2ccccc2)C1=O (centres undefined) | 4 | -43* | -3 | -4 | -2
SMILES | D1 agonist | D1 antagonist | D1 potentiator | DRD3 antagonist | DRD3 agonist
Cc1cc(C)n(-c2cc(N3CCN(S(=O)(=O)c4ccc5ccccc5c4)CC3)ccc2[N+](=O)[O-])n1 | 1 | -13 | 1 | -55* | 1
COc1ccc(OC)c(S(=O)(=O)N2CCN(c3ccccn3)CC2)c1 | 7 | -19 | 0 | -104* | -3
CN(c1ccc(C(=O)N2CCCCC2)cc1)S(=O)(=O)c1ccccc1 | 17 | -36* | 4 | 16 | -1
COc1ccc(OC)c(/C=C2\SC(=S)N(Cc3cccnc3)C2=O)c1 | 48* | 23 | 4 | -15 | 1
CCN1CCN(CCCOc2ccccc2-c2ccccc2)CC1 | 17 | -9 | -4 | ? | -13
CCc1cc(Cn2nc(-c3ccccc3)cc2C(=O)NCc2ccccc2OC)on1 | 14 | -28 | -4 | 0 | -20
O=C(CSc1ccc(-c2ccc(F)cc2)nn1)N1CCCc2ccccc21 | 4 | 13 | 1 | 3 | 3
CCOc1ccc(S(=O)(=O)N2CCCCC2)cc1NC(=O)C1COc2ccccc2O1 (centres undefined) | 6 | 0 | -10 | 9 | 4
CCOc1cc(C2c3c(oc4ccccc4c3=O)C(=O)N2Cc2ccccc2Cl)ccc1O (centres undefined) | -1 | 0 | -1 | · | 7
O=C(Nc1ccn(CC(=O)N2CCN(c3ccccn3)CC2)c(=O)n1)OCc1ccccc1 | 1 | · | -1 | -24 | 6
O=C(/C=C/c1cccc2ccccc12)c1ccncc1 | 2 | 2 | -3 | 4 | 2
O=S(=O)(Cc1ccccc1)N1CCN(C/C=C/c2ccccc2)CC1 | 47* | -33* | -12 | ? | -24
CC(C)CN1C(=O)CN(S(C)(=O)=O)CC1(C)C(=O)NC(C)C (centres undefined) | · | · | · | 16 | -4
Cc1ccc(N=c2ssnc2Cl)cc1 | 1 | 2 | -5 | -27 | 15
O=S(=O)(c1ccc(Br)cc1)N1CCCN(Cc2cccc(F)c2)CC1 | 6 | 5 | -3 | -10 | -8
Cc1cccc(C(=O)NC(=S)Nc2ccc(Cc3ccncc3)cc2)c1 | 9 | 6 | 1 | -78* | 2
Cc1ccc(-c2nc(SCC(=O)Nc3cc(S(=O)(=O)N4CCCCC4)ccc3Cl)n[nH]2)cc1 | 4 | -35* | -4 | 9 | 6
COCCn1nnnc1SCC(=O)c1ccc(F)cc1 | -1 | 2 | 5 | -67* | -3
ONC(=Nc1cccc(C(F)(F)F)c1)c1cccnc1 | 1 | -6 | -1 | -63* | -2
O=C(C1CCN(S(=O)(=O)c2cccc3nsnc23)CC1)N1CCn2c1nc1ccccc12 | · | · | · | -101* | -22
Cc1ccccc1CNC(=O)C1CCCN(c2nnc(C)c3c(C)n(-c4ccccc4)nc23)C1 (centres undefined) | 11 | 16 | 46* | -27 | -3
COc1cc2c(cc1OC)[C@H](Cc1ccc(O)cc1)NCC2 | 1 | -20 | -8 | -62* | -24
COc1ccc(C(=O)O)cc1S(=O)(=O)Nc1ccc(C)cc1 | 3 | -70* | -10 | -15 | -5
CCn1c(SCC(=O)N2CCCc3ccccc32)nnc1-c1c[nH]c2ccccc12 | 3 | 8 | -9 | -51* | -5
COc1ccc(-c2noc(CCC(=O)N3CCN(c4cccc(F)c4)CC3)n2)cc1 | · | · | · | 100 | 34*
COc1ccc(C=C2CS(=O)(=O)CC(=Cc3ccc(OC)cc3)C2=O)cc1 | · | · | · | -64* | -8

Assay outcomes from PubChem BioAssay.
